# Assay outcomes deposited in PubChem by National Center for Advancing Translational Sciences (NCATS).
# In the library only some 8% were active in any assay of this set; here they are far more common.
# KB-V1 MDR tox: qHTS assay for MDR1-selective chemotherapeutics: Primary screen using the drug-selected MDR subline cells KB-V1. KB-V1 MDR cells viability, CellTiter-Glo, 72 h. Potency, µM (titrated, usually from 46.1 µM), actives largely listed as cytotoxic. actives 3.4% (n = 400,000). AID 1347076, 2019; also: % is scaled to controls: 0 for no effect and ±100 for the full control effect; nearly all actives have a fitted effect of over 60% in size
#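 qHTS viability screen in drug-selected KB-V1 MDR cells: 72 h compound treatment at 37 degrees C, ATP luminescence end point.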
# KB-3-1 cytotox: qHTS assay for MDR1-selective chemotherapeutics: Primary screen using the parental adenocarcinoma cell KB-3-1 | Potency, µM (top dose mostly 46.1 µM), usual class: cytotoxic | KB-3-1 viability, CellTiter-Glo ATP luminescence, 72 h | AID 1347075, 2019 | actives 1.4% (n = 400,000); also: % is scaled to controls: 0 for no effect and ±100 for the full control effect; nearly all actives have a fitted effect of over 60% in size
#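 72 h, 37 °C compound treatment of KB-3-1 parental cells; CellTiter-Glo added, 10 min, luminescence read. Data corrected against DMSO-only plates and normalized before curve fitting.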
# SW480 rerep: A quantitative high throughput screen for small molecules that induce DNA re-replication in SW480 colon adenocarcinoma cells; Potency, µM (series often up to 46.1 µM), inactives show at the highest dose re-replication activation, most hits filed as activators; actives 1.8% (n = 340,000); SW480 DNA re-replication, Hoechst DNA content imaging, 48 h; also: % of control where 0% means no effect; nearly all actives have a fitted effect of over 55% in size
#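 Image-based DNA-content assay: after two days of treatment, nuclei were labelled with the DNA dye Hoechst and imaged, and hits were compounds raising the count of nuclei showing high fluorescence intensity.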
# MCF10A rerep: A quantitative high throughput screen for small molecules that induce DNA re-replication in MCF 10a normal breast cells | AID 624296, 2012 | MCF 10A DNA re-replication, Hoechst nuclear intensity, 48 h | Potency, µM (highest dose often 46.1 µM), for the others: at the top dose activity, positive = re-replication, most hits filed as activators | actives 2.9% (n = 350,000); also: % of control where 0% means no effect; nearly all actives have a fitted effect of over 50% in size
# HT1080NT lethal: qHTS for induction of synthetic lethality in tumor cells producing 2HG: qHTS for the HT-1080-NT fibrosarcoma cell line. actives 1.6% (n = 360,000). HT-1080-NT fibrosarcoma viability, CellTiter-Glo ATP luminescence, 48 h. Potency, µM (series often up to 46.1 µM), inactives show at the highest dose activity, negative = less viability, most hits filed as cytotoxic;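 also: NT is the 2HG producing partner of a matched IDH1 knockdown line; 0% = DMSO-treated cells and -100% = media-only wells without cells; nearly all actives have a fitted effect of over 55% in size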
#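 Compounds were tested in concentration-response format on HT-1080-NT cells for 48 hours at 37 degrees C. Cell viability came from CellTiter-Glo luminescence; curves were classified by r2, response magnitude and activity.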
# HT1080 IDH1KD tx: qHTS for induction of synthetic lethality in tumor cells producing 2HG: qHTS for the HT-1080-IDH1KD cell line; HT-1080 IDH1 knockdown viability, ATP luminescence, 48 h; Potency, µM (doses to about 46.1 µM), inactives show at the top dose activity, negative = toxicity, actives largely listed as cytotoxic; actives 2% (n = 360,000);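 also: 0% = DMSO wells and -100% = cell-free medium wells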
#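 Cytotoxicity counter-line: IDH1KD HT-1080, 48 h, CellTiter-Glo. Curves classed by r2, magnitude and activity.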
# An asterisk follows results filed as active; i = inactive; ? = inconclusive; . = no result given; [ ] = another dose, or the depositor's remark. Calls follow the shape of the dose curve; as a rule, active = well fitted curve in the direction sought with a large enough effect; inconclusive = small, poorly fitted or top-dose-only effect, or another doubt; inactive = no such curve, though single readings can be large; an effect the other way counts as inactive or inconclusive. Potency is read from the fitted curve at half-maximal effect.
SMILES,KB-V1 MDR tox,KB-3-1 cytotox,SW480 rerep,MCF10A rerep,HT1080NT lethal,HT1080 IDH1KD tx
CCc1ccccc1NC(=O)Cn1c(=O)ccc2cc(S(=O)(=O)N3CCC(C)CC3)ccc21,i,i,.,.,.,.
Cc1ccc(S(=O)(=O)c2c(N)n(CCC(C)C)c3nc4ccccc4nc23)cc1,13µM*,?,16µM*,?,?,?
C#CCOCCOCCOCCNc1nc(N2CCN(C(=O)CCCCCCCCCCNC(=O)Cn3cc(C[C@@H](C)O)nn3)CC2)nc(N2CCN(C(=O)CCCCCCCCCCNC(=O)[C@@H](CCSC)n3cc(CCO)nn3)CC2)n1,i,i,?,?,?,21µM*
N#Cc1c(NC(=S)NC(=O)Cc2cccs2)sc2c1CCCCC2,?,?,-8%,6%,3%,-13%
Cc1ccc(N2CCN(C(=O)Cn3ncc4c([nH]c5ccc(C)cc54)c3=O)CC2)c(C)c1,i,i,.,.,.,.
CC(=O)N1CCN(Cc2nc3cc(NC(=O)Cn4nc(C)c5ccccc5c4=O)ccc3n2C)CC1,i,i,10%,27%,-5%,1%
CCOC(=O)C1CCCN(S(=O)(=O)c2ccc3c4c(cccc24)C(=O)N3CC)C1 (configuration not stated),i,i,7.3µM*,15%,-2%[9.24 µM],-9%
Cn1c(CCN2CCCC2)nc2cc(NS(=O)(=O)c3ccc(Cl)cc3)ccc21,i,?,21µM*,?,-19%,?
Cc1ccc(-c2nnn3c2nc(Cl)c2ccccc23)cc1,i,i,?,4.1µM*,-7%,0%
Oc1cccnc1SCc1ccccc1,i,i,-2%,-2%,1%,1%
O=C(CCc1nc(-c2ccccc2)no1)NC1CCCCC1,21µM*,i,-13%,-4%,-1%,-10%
O=C(N/N=C/c1ccc2c(c1)OCO2)c1cc(-c2ccc(F)cc2)nc2ccccc12,8.2µM*,?,?,3.7µM*,?,?
CCCn1c(=N)c(S(=O)(=O)c2ccc(F)cc2)cc2c(=O)n3ccccc3nc21,i,i,?,?,1%,-3%
Cn1c(SC/C=C/c2ccccc2)nnc1-c1cccs1,i,i,-3%,2%,3%,21%
COc1cccc(C(C(=O)NC2CCCC2)N(Cc2ccco2)C(=O)c2ccco2)c1OC (configuration not stated),2.9µM*,i,10%,1%,?,-17%
COc1ccc(NC(=S)Nc2ccc3nc(C)c(C)nc3c2)cc1,i,i,-1%,7%,11%,1%
CCOc1ccc(CCNC(=O)c2nnc(Cc3cc(OC)c(OC)c(OC)c3)o2)cc1OCC,i,i,.,.,.,.
Nc1nc2ncc(-c3ccsc3)c(N)n2n1,i,i,3.7µM*,8%,2%,12%
N#Cc1nc(Nc2cc(F)cc(F)c2)c2ncn(CCCN3CCCC3)c2n1,i,i,.,.,.,.
O=C1CN(CCN2CC(=O)NC(=O)C2)CC(=O)N1,i,i,.,.,.,.
Cc1onc(-c2c(Cl)cccc2Cl)c1C(=O)N=C(N)N1CCCC1,i,i,1%,4%,0%,-3%
Cc1cc(=O)oc2cc(NC(=O)CC3(CC(=O)O)CCCC3)ccc12,i,i,-4%,-30%,12%,12%
O=C(Nc1cccc(C(=O)Nc2ccc(Cl)cn2)c1)c1ccccc1,i,i,33%,12%,-2%,3%
COc1ccc(CCN2C(=O)N(c3ccc(F)cc3)C(=O)C2CC(=O)Nc2ccccc2)cc1 (configuration not stated),i,i,.,.,.,.
CC(C)OP(=O)(OC(C)C)C(NC(=O)c1ccc(Br)cc1)c1ccccc1 (configuration not stated),3.7µM*,?,?,?,20µM*,?
